According to ChEMBL document CHEMBL4513216, “Probing the Open Global Health Chemical Diversity Library for Multistage-Active Starting Points for Next-Generation Antimalarials” (ACS Infect Dis, 2020):
The campaign covered roughly 69,000 compounds. About 8,600 (12%) showed an effect of 50% or more. For the sample, strong results were picked, then their nearest neighbours and some compounds at random.

The molecules below were run on Plasmodium berghei (assay: Screen against P. berghei liver stage (PbLuc), transformed with Luciferase, at 10uM). Conditions: tested at 10 uM.
Format: functional, HepG2

Row | Compound | INHIBITION [%]
1 | CCc1cnccc1C(=O)NC1CCN(C(=O)OC)CC1 | -7.16
2 | COc1ccc(CCC(=O)N2CCCC(n3cncn3)C2)cc1 (stereo not drawn) | -7.35
3 | CCN(CC)CCNC(=O)c1ccc(-n2ccc3ccccc32)s1 | 75.1
4 | COCc1nnc(C(=O)N2CC(N3CCCCC3)C2)o1 | 10.6
5 | Cc1nc(CNC(C)c2ccc(OCC(=O)NC3CC3)cc2)cs1 (stereo not drawn) | 33.7
6 | CCC(CO)N(Cc1cccs1)C(=O)Cc1ccc(O)cc1 (stereo not drawn) | 71.1
7 | Cc1nc(C)n(CC2CN(Cc3cc(C#N)ccc3F)CCO2)n1 (stereo not drawn) | 51.1
8 | CN1[C@@H](c2ccccc2)[C@@H](C(=O)NCc2ccncc2)C[C@@]1(C)C(=O)O | 39.6
9 | Cc1ccnc(NC(=O)c2ccc(Br)o2)c1 | -51.5
10 | Cc1nc(CN2CCC3(CC2)NC(=O)CC3c2ccncc2)cs1 (stereo not drawn) | 45.7
11 | CCOC(=O)NCCNC(=O)c1cc2ccccc2nc1N1CCCC1 | -7.36
12 | Cc1nc(C2CCN(C(C)C)CC2)sc1Br | 30.4
13 | Clc1cccc(CNC2CCN(CCc3ccncc3)CC2)c1 | 52.9
14 | CCc1ncc2c(n1)CN(c1cc(N3CCN(C)CC3)nc(N)n1)C2 | 19.7
15 | O=C(Cc1cccnc1)N1CCC2(CC1)CCN(C1CCOC1)C2 (stereo not drawn) | 53.4
16 | OCCn1cc(CN2CCN(CCOc3cccc(F)c3)CC2)cn1 | 33.95
17 | Cc1cccc(CN2CCC3(CCCN(Cc4cnn(C)c4)C3)C2=O)n1 (stereo not drawn) | 0.618
18 | Cc1ccoc1C(=O)N1C[C@@H]2COC[C@]2(COCc2cccnc2)C1 | -34.7
19 | O=C(Nc1ccccc1)N1CCn2c(nnc2C2CCCN2)C1 (stereo not drawn) | 46.6
20 | CC1(C)Cc2nc(C(C)(C)C)ncc2C(NC(=O)Cc2nnn[nH]2)C1 (stereo not drawn) | -0.71
21 | Cc1ccccc1-n1ncc2c(=O)n(CCN3CCCC3)cnc21 | -16.3
22 | Cc1nc(C2(O)CCCNCC2)sc1CCOc1ccccc1F (stereo not drawn) | 0.301
23 | CCc1cnc(NCCS(=O)(=O)N(C)C)nc1 | 61.3
24 | O=C1CC[C@@H](CN(Cc2ccncc2)Cc2nc(CC3CC3)no2)N1 | 36.6
25 | CCOCCCNC(=O)c1nn(CC)cc1Cl | 7.9
26 | Cc1nn(CCNC(=O)c2cc(C3CC3)[nH]n2)c(C)c1Cl | -28
27 | CCc1c(C)[nH]c(C(C)(C)N)nc1=O | 60.4
28 | Cn1cc(CN2CCc3onc(COCC4CC4)c3C2)cn1 | 5.96
